{"source": "PubChem BioAssay AID1508600", "about": "(Functional Genomics Laboratory (NCATS/FGL), 2020)", "note": "Screen size: about 53,000 sequences; about 3,700 (7%) were called active.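 Rule for the calls: active = gene knockdowns whose robust z-score for IL-1 alpha signal is at least 2 or at most -2, so actives lie on both sides; inactive = the rest.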 Shown is part of a subset that was picked to be rich in actives.", "data": [{"experiment": "Components of the Cytosolic LPS Sensing Pathway: Gene Identification via Genome-wide siRNA Screen;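 note: robust z of the log signal after scaling to non-targeting control siRNA wells of the plate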", "details": "RAW264.7 macrophages, IL-1a HTRF, actives lie on both sides, screened at 100 nM (by protocol), cells primed 5 h with Pam3CSK4 first", "summary_of_the_method": "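RAW264.7; siRNA 100 nM final, RNAiMAX, 48h 37 degrees C; Pam3CSK4 5 h; LipidA + TransIT-TKO 24 h; IL-1a HTRF; CellTiter-Glo viability; robust z vs negative-control median.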", "values": [{"sequence": "GCUAACGAUAUUUAUCACGTT against Olfr385", "z-score": "-0.474 (inactive)"}, {"sequence": "CCUACUCGUCUCUUUCACCTT against Tlcd1", "z-score": "0.158 (inactive)"}, {"sequence": "CCAGGAAUCUAGAUAAUAGTT against BC031181", "z-score": "-1.05 (inactive)"}, {"sequence": "GGCUCAGAAGAAAAUGGAUTT against Kcnk4", "z-score": "0.166 (inactive)"}, {"sequence": "GGGCCAAUAAAGCAACUGCTT against Laptm5", "z-score": "0.704 (inactive)"}, {"sequence": "GGUUUUAUCAGAAUGUCAGTT against Atpaf2", "z-score": "0.464 (inactive)"}, {"sequence": "GCUGAAAAUAUACCAUUCATT against Colec10", "z-score": "-0.798 (inactive)"}, {"sequence": "GCUAAGGUCUUACUCCUGGTT against Cdca4", "z-score": "1.13 (inactive)"}, {"sequence": "GGUUCAGCUUUUCAUCAGUTT against Cops3", "z-score": "1.37 (inactive)"}, {"sequence": "GCUAUAAUGCUGGAGUCAATT against P3h2", "z-score": "0.27 (inactive)"}, {"sequence": "GGUGGAUAAAGCUUAAAUATT against V1rg10", "z-score": "-0.258 (inactive)"}, {"sequence": "GCACCUCGGUCAUUUAUAUTT against Mettl14", "z-score": "-2.51 (active)"}, {"sequence": "CCUGACGAUCAAAUCACUGTT against Mvb12a", "z-score": "0.0387 (inactive)"}, {"sequence": "GCUCUGAUAUUCUCAUCAATT against Olfr39", "z-score": "1.25 (inactive)"}, {"sequence": "GGACCAUGAGGGAAUACAGTT against Bdkrb2", "z-score": "4.91 (active)"}, {"sequence": "GCCCUCUUGUGAUUAAGCATT against Esr1", "z-score": "-0.959 (inactive)"}, {"sequence": "GCUAUUAAUAUCCUGGUCCTT against Slc7a2", "z-score": "-0.543 (inactive)"}, {"sequence": "CGGUCCAGGAAGAAUGUUUTT against Bckdhb", "z-score": "-0.781 (inactive)"}, {"sequence": "GGUGCUUGGGAAUUUUGAUTT against Gpsm2", "z-score": "2.31 (active)"}, {"sequence": "CCGUAUUUGUGCUGUGUCUTT against Olfr275", "z-score": "-1.53 (inactive)"}, {"sequence": "GGAAAAAUGGUCUGUAAAATT against Adck2", "z-score": "0.508 (inactive)"}, {"sequence": "GGCCUGAAGGGAAAGAUUUTT against Rbbp4", "z-score": "-0.721 (inactive)"}, {"sequence": "GGUGUACCCUGAAUUUGAATT against Wdr62", "z-score": "-1.67 (inactive)"}, {"sequence": "GGCGCAAUGCUCAUGUGAATT against Gzmc", "z-score": "-0.54 (inactive)"}, {"sequence": "CGAGAAGAUAUUUAAAGAGTT against Myo10", "z-score": "-0.045 (inactive)"}, {"sequence": "CCUAGUUUGGUGAUGAUGUTT against Atg10", "z-score": "-0.262 (inactive)"}, {"sequence": "GGUUGUGCAGUUUUAUUUCTT against Tceal1", "z-score": "-0.176 (inactive)"}, {"sequence": "CAGUUUUUGGUCUCUAUCUTT against Olfr113", "z-score": "2.27 (active)"}, {"sequence": "GAUUCUCCAUUGCCCAAUGTT against Lce1i", "z-score": "0.0132 (inactive)"}, {"sequence": "GGAAAGCAUGAGUUAAUAATT against Slain2", "z-score": "1.38 (inactive)"}, {"sequence": "GGUUCAGAUCCCUAAAAUATT against Ago4", "z-score": "-0.557 (inactive)"}, {"sequence": "GGACUAUUUGGAAACCUCCTT against Olfr1366", "z-score": "-0.304 (inactive)"}, {"sequence": "CCAUUACUUCUGUGACCUCTT against Olfr32", "z-score": "-0.289 (inactive)"}, {"sequence": "GGAAACCAUUGAAGAUGUUTT against Psmd13", "z-score": "-1.2 (inactive)"}, {"sequence": "GCAUGUUUACGUUCCUGACTT against Slc2a12", "z-score": "-0.0386 (inactive)"}, {"sequence": "GGUUCUGCCAUGGAGGAAUTT against Svs5", "z-score": "0.0746 (inactive)"}, {"sequence": "GGAGUUAGAAUUGAACCUUTT against Mr1", "z-score": "-1.49 (inactive)"}, {"sequence": "CCUGAACUAUAGAUGGAUUTT against Manba", "z-score": "3.37 (active)"}, {"sequence": "GGUGGAAGAAGAAAUUGUCTT against Tpd52l2", "z-score": "-2 (active)"}, {"sequence": "GGUAAUGAAGGAACUGGAUTT against S100a1", "z-score": "0.0105 (inactive)"}, {"sequence": "GGUUUUCUUAAAAUAGGAGTT against Tat", "z-score": "-0.205 (inactive)"}, {"sequence": "GGAAUGGUAAUGCUAUUGGTT against Tmem39a", "z-score": "0.169 (inactive)"}, {"sequence": "GGAGUUCACGGAUCUUGAGTT against Ppp1r37", "z-score": "0.226 (inactive)"}, {"sequence": "GGACUUGGAAGUAAUUUUCTT against C230071H18Rik", "z-score": "2.06 (active)"}, {"sequence": "GGAGAAUGAGAUCAACCUGTT against Pah", "z-score": "0.618 (inactive)"}, {"sequence": "GGCAGUAAGGCUCCAAUCUTT against Tcp10a", "z-score": "-2.1 (active)"}, {"sequence": "GGGCCAGCAUGUUAUCUGUTT against Kat8", "z-score": "-0.8 (inactive)"}, {"sequence": "GGAAAAAUCAGUUUCGUCUTT against Dgkq", "z-score": "0.305 (inactive)"}, {"sequence": "GGACCACAGAAGUUCUCAUTT against Pira2", "z-score": "-2.88 (active)"}, {"sequence": "GGGCAAGUUCCAUCUCCUUTT against Cdc42ep2", "z-score": "-2.2 (active)"}, {"sequence": "GCUGCACCAUGAAUGAGUCTT against Il4", "z-score": "0.819 (inactive)"}, {"sequence": "CGAGCACUAUUUUGGAUUATT against Usp12", "z-score": "0.0102 (inactive)"}, {"sequence": "GUGCAACGUGAGCAAUACGTT against Selenbp2", "z-score": "-0.417 (inactive)"}, {"sequence": "CCGCCUAAAUGACUUGACATT against Fbxw14", "z-score": "-1.1 (inactive)"}, {"sequence": "GGAAAGUACCCUAGGAGUUTT against 4921509C19Rik", "z-score": "-1.6 (inactive)"}, {"sequence": "GGCUGCACAAAGAUGUUCATT against Yy1", "z-score": "2.46 (active)"}, {"sequence": "GGUUUAAUGUUAUAUACGGTT against Olfr606", "z-score": "2.43 (active)"}, {"sequence": "CCCAUGCUAUCAAUCAUUUTT against Olfr308", "z-score": "2.51 (active)"}, {"sequence": "GGCACUUCUUUCCAAGACGTT against Gbp7", "z-score": "-0.373 (inactive)"}, {"sequence": "GGACUUUAUUGAAAAUCUGTT against Zfp365", "z-score": "0.593 (inactive)"}, {"sequence": "GGUGAAAAGAGAUUUGAAUTT against Sp4", "z-score": "0.587 (inactive)"}, {"sequence": "GGGAGAGAUCCUCAACAGGTT against Cdk5rap1", "z-score": "-0.581 (inactive)"}, {"sequence": "GCCUCACUUUGCCAUGCAUTT against Pou4f1", "z-score": "-1.78 (inactive)"}, {"sequence": "GGAUUCUUUGGUCUAUUUCTT against Pudp", "z-score": "-0.308 (inactive)"}, {"sequence": "CCAUGGUACUAAUGUAAAUTT against Eef1e1", "z-score": "0.797 (inactive)"}, {"sequence": "GGAUGCUCACCUUCAAAUUTT against Il2", "z-score": "2.33 (active)"}, {"sequence": "CCCUGAACCCUAACAUCACTT against Tcirg1", "z-score": "0.593 (inactive)"}, {"sequence": "GCUGGACCCACACAAAAAGTT against Rhbdl3", "z-score": "-0.0513 (inactive)"}, {"sequence": "GGACUGUUUUGUCUUGAAGTT against Gm5124", "z-score": "-1.04 (inactive)"}]}]}
